Laboratory results from the supplement of paper PMC13380429.
Unmarked numbers belong to inactive results.

Tested on: Vero E6 infected with SARS-CoV-2
Assay: inhibition of SARS-CoV-2 cytopathic effect; higher = more antiviral protection, active = above 15
Conditions: 48 h

SMILES	inhibition of SARS-CoV-2 cytopathic effect (1 nM)	inhibition of SARS-CoV-2 cytopathic effect (8.33 nM)	inhibition of SARS-CoV-2 cytopathic effect (100 nM)	inhibition of SARS-CoV-2 cytopathic effect (833.33 nM)	inhibition of SARS-CoV-2 cytopathic effect (10000 nM)
N[C@H](C(=O)O)c1ccc(O)cc1 [oxfenicine]	2.15%	3.82%	2.38%	0.58%	2.3%
Nc1ncnc2c1ncn2[C@@H]1O[C@H](C[C@@H](N)CC[C@H](N)C(=O)O)[C@@H](O)[C@H]1O [sinefungin]	-10.5%	-10.2%	-10%	-7.77%	-7.24%
Cc1cc(C)c(NC(=O)C2CC3CCC2C3)c(C)c1 (stereo not given)	-1.62%	-1.21%	-3.03%	-0.39%	2.61%
CC1=C(C(=O)O)N2C(=O)[C@@H](NC(=O)[C@H](N)C3=CCC=CC3)[C@H]2SC1 [cephradine]	0.46%	-1.94%	-0.29%	0.485%	-2.73%
CC(C)(CC(=O)N1CCCC1)NCC(=O)N1C[C@@H](F)C[C@H]1C#N	1.83%	0.33%	-0.99%	-1.3%	-0.94%
COc1ccc2c(NC(=O)Nc3cccc(C(F)(F)F)n3)ccnc2c1	1.28%	1.81%	2.91%	10.2%	11.1%
COc1cccc(NC(=O)/C=C/c2ccc(Cl)cc2)c1	-1.02%	-1.96%	-1%	-0.56%	-4.87%
CC(C)(CO)CCCCCCC(C)(C)CO [gemcadiol]	-2.86%	-2.01%	-1.65%	-2.84%	-2.43%
CCCn1c(=O)[nH]c2nc(-c3ccc(S(=O)(=O)O)cc3)[nH]c2c1=O	0.98%	-0.31%	-0.83%	0.97%	0.55%
COc1ccc2c(c1)C(C(=O)N(Cc1ccc(N(C)C)cc1)c1ccc(C(C)C)cc1)CCC2 (stereo not given)	-2.02%	0.34%	3.26%	1.87%	-3.29%
CCOC(=O)Nc1cc2c(c(N)n1)N=C(c1ccccc1)[C@H](C)N2 [mivobulin]	3.19%	0.16%	1.34%	1.06%	-0.59%
C#C[C@]1(O)CC[C@H]2[C@@H]3CCC4=CC(=O)CC[C@@H]4[C@H]3C(=C)C[C@@]21CC [etonogestrel]	-0.26%	-1.3%	-4.31%	-3.15%	-3.98%
Nc1ccncc1 [dalfampridine]	0.53%	0.41%	1.64%	2.49%	1.18%
COc1cc2c(cc1OC)-c1cc3nc4ccccc4nc3n1C(C)(C)C2	2.63%	1.86%	1.86%	-2.74%	-7.6%
CN(CCc1ccc(Cl)c(Cl)c1)CCN1CCCC1	-1.5%	-0.54%	2%	3.84%	-1.25%
CCCCCCCCCCCCCC[C@@H](O)[C@@H](O)[C@@H](N)CO [phytosphingosine]	-6.1%	-0.27%	-1.1%	-3.05%	-6.04%
O=C(O)c1cc(O)c2c(c1)C(=O)c1cccc(O)c1C2=O [rhein]	-0.32%	-0.35%	-3.51%	-0.03%	-2.1%
CCCOc1ccc(S(=O)(=O)N2CCN(CCO)CC2)cc1-c1nc2c(CCC)cn(CC)c2c(=O)[nH]1 [mirodenafil]	-1.57%	0.66%	-2.49%	-3.18%	-6.03%
Nc1nc(=O)n([C@H]2C[C@H](O)[C@@H](CO)O2)cc1F [fdcyd]	0.4%	0.55%	-0.04%	8.53%	-2.15%
CNC(=O)c1ccccc1Nc1nc(Nc2ccc(N3CCOCC3)cc2OC)ncc1Cl	-0.14%	-2.52%	-2.14%	-3.76%	-10.9%
c1ccc2c(CCNc3ccc(Nc4ccncc4)cc3)c[nH]c2c1 [serdemetan]	-2.3%	-1.01%	-2.55%	-0.64%	22.1% (active)

SMILES	inhibition of SARS-CoV-2 cytopathic effect (1 nM)	inhibition of SARS-CoV-2 cytopathic effect (8.33 nM)	inhibition of SARS-CoV-2 cytopathic effect (100 nM)	inhibition of SARS-CoV-2 cytopathic effect (833.33 nM)	inhibition of SARS-CoV-2 cytopathic effect (10000 nM)
COc1ccc(-c2ccc3cc(C(=O)O)ccc3c2)cc1C12CC3CC(CC(C3)C1)C2 [adapalene]	-0.05%	-0.29%	2.4%	2.31%	3.12%
Cc1c(NC(=O)c2cccnc2)c(=O)n(-c2ccccc2)n1C [nifenazone]	-4.14%	0.87%	1.34%	-1.46%	0.61%
NC(=O)OCC(COC(N)=O)c1ccccc1 [felbamate]	1.11%	3.53%	-0.7%	1.06%	0.03%
CC(=O)N[C@@H](Cc1ccc(O)cc1)C(=O)O [N-acetyl-tyrosine]	-0.05%	1.2%	0.23%	2.56%	4.82%
O=C(O)Cc1ccc2c(c1)C(=O)c1ccccc1CO2 [isoxepac]	-4.41%	-3.03%	-6.78%	-4.01%	0.02%
Clc1ccc(C(OCCN2CCCCC2)c2ccccc2)cc1 (stereo not given) [cloperastine]	-0.8%	-0.73%	0.64%	-3.95%	-8.21%
Cc1ccnc(NC(=O)C(C)c2cccc(C(=O)c3ccccc3)c2)c1 (stereo not given) [piketoprofen]	0.01%	0.74%	2.28%	-1.34%	3.81%
CCc1cccc(CC)c1NC(=O)N1Cc2[nH]nc(NC(=O)c3ccc(N4CCN(C)CC4)cc3)c2C1	-4.07%	1.98%	1.34%	1.38%	-0.02%
OC[C@H]1O[C@H]([S-])[C@H](O)[C@@H](O)[C@@H]1O.[Au+] [aurothioglucose]	0.67%	-0.7%	-0.3%	0.93%	0.69%
C[C@@H]1O[C@@H](O[C@H]2[C@H](Oc3cc(O)c(C(=O)CCc4ccc(O)cc4)c(O)c3)O[C@H](CO)[C@@H](O)[C@@H]2O)[C@H](O)[C@H](O)[C@H]1O [naringin-dihydrochalcone]	0.83%	0.35%	0.27%	0.83%	1.4%
Cc1ccc(S(=O)(=O)NC(=O)NN2CCCCCC2)cc1 [tolazamide]	1.07%	-0.36%	0.85%	1.43%	2.51%
O=c1cc(N2CCNCC2)oc2c(-c3ccccc3)cccc12	0.61%	-3.07%	-0.37%	0.12%	1.5%
Cc1cc(O)cc2c1O[C@](C)(CCC[C@H](C)CCC[C@H](C)CCCC(C)C)CC2 [D-delta-tocopherol]	1.56%	0.99%	2.25%	0.84%	-0.19%
Nc1ncnc2c1c(COc1cccc(Cl)c1)nn2C1CCOCC1	-1.11%	-0.68%	-0.3%	-1.57%	-0.4%
CC(C)[C@](O)(c1ccc2cc(OC(F)F)c(OC(F)F)cc2c1)c1c[nH]nn1	-0.91%	2.28%	2.85%	5.3%	6.8%
c1ccc2cc(C3=NCCN3)ncc2c1	1.6%	1.22%	2.06%	-0.28%	1.35%
CC(C)C[C@H](NC(=O)[C@@H]1CCCN1)C(=O)NCC(N)=O [prolylleucylglycinamide]	0.63%	2.46%	1.44%	0.51%	1.22%
NC(=O)c1ccccc1O [salicylamide]	-0.95%	2.62%	5.65%	3.83%	0.13%
Cc1cc(C(C)(C)CC(C)(C)C)ccc1OCCOCC[N+](C)(C)Cc1ccccc1 [methylbenzethonium-chloride]	-1.31%	-1.52%	-3.07%	-0.46%	-4.8%
CC1(CN)Cc2ccccc2C1	4.53%	-3.63%	-3.31%	1.99%	-3.29%
